This passage reports residual activity results from ChEMBL document CHEMBL2218924, “A broad activity screen in support of a chemogenomic map for kinase signalling research and drug discovery” (Biochem J, 2013).

Test [1] has as its target Death-associated protein kinase 1 (Homo sapiens) (UniProt P53355). The conditions noted are these: at 10 µM.
Test [2] concerns the target Death-associated protein kinase 2 (Homo sapiens) (UniProt Q9UIK4). The note with it: at 1 µM.
For test [3] the target is unchanged. The conditions noted are these: at 10 µM.
For test [4], the target named is T1, Serine/threonine-protein kinase DCLK2 (Homo sapiens) (UniProt Q8N568).
T1 sequence (whole entry): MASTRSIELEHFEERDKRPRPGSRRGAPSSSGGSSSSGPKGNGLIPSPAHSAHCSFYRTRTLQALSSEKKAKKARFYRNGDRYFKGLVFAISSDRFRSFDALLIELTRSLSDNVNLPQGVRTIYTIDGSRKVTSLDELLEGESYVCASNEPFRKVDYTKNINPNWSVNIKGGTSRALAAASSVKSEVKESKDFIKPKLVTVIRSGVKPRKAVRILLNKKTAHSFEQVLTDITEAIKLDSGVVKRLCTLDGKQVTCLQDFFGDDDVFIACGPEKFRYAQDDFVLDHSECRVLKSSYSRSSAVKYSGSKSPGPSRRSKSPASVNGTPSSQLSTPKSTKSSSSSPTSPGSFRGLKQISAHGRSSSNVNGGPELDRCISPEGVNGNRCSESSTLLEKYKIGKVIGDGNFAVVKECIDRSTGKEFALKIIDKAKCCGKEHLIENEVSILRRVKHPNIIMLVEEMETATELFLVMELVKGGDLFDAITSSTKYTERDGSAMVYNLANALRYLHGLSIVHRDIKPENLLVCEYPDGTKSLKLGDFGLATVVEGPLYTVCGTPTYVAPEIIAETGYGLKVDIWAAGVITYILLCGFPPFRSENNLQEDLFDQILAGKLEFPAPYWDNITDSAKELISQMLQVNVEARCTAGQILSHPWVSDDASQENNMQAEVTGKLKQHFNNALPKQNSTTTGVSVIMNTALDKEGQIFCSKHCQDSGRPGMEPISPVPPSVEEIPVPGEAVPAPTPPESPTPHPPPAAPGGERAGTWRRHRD
The note with it: at 1 µM.

Test [5] concerns the target T1, Serine/threonine-protein kinase DCLK2 (Homo sapiens). The note with it: at 10 µM.
For test [6], the target named is T2, Discoidin domain-containing receptor 2 (Homo sapiens) (UniProt Q16832).
T2 sequence (whole entry): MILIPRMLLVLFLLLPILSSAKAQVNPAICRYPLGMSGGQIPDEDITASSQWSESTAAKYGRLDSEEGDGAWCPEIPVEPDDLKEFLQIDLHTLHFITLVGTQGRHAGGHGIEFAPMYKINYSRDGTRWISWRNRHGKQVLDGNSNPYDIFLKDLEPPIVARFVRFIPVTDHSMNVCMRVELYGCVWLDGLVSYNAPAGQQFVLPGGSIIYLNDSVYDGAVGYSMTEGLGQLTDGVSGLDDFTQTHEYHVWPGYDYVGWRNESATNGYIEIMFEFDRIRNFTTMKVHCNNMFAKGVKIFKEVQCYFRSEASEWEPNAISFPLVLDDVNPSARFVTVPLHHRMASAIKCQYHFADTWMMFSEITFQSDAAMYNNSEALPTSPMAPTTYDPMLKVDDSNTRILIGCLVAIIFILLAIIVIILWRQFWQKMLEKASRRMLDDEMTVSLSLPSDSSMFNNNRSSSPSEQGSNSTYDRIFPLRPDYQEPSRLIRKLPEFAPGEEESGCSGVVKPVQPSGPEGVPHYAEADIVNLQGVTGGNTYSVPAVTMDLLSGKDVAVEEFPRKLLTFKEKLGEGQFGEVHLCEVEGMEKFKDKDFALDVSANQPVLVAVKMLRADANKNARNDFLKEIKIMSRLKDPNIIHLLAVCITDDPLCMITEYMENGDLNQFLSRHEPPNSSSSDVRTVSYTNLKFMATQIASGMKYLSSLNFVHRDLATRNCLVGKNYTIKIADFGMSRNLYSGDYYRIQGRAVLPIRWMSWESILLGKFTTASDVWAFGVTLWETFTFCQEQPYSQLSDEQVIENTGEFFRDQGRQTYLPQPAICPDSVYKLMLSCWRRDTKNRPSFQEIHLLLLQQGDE
The note with it: at 1 µM.

Test [7] concerns the target T2, Discoidin domain-containing receptor 2 (Homo sapiens). The conditions noted are these: at 10 µM.
Test [8] has as its target T3, Myotonin-protein kinase (Homo sapiens) (UniProt Q09013).
T3 sequence (whole entry): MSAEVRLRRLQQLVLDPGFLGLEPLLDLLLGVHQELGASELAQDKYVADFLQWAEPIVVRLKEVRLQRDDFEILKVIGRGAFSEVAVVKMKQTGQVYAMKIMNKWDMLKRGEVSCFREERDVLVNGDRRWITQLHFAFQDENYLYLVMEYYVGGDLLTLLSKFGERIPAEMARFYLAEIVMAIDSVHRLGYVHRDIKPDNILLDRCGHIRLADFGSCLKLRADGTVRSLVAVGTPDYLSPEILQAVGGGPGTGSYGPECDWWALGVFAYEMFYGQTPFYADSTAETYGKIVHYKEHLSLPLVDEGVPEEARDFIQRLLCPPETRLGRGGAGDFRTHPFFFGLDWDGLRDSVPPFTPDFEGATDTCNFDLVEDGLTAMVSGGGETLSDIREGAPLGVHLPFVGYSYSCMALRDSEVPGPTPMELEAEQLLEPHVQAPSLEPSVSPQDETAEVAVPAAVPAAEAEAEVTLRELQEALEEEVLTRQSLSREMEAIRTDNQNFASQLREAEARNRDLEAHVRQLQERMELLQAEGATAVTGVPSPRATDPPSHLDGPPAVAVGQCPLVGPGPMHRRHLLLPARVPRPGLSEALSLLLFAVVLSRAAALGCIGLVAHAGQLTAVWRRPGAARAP
The note with it: at 1 µM.

The target of test [9] is T4, Dual specificity tyrosine-phosphorylation-regulated kinase 2 (Homo sapiens) (UniProt Q92630).
T4 sequence (whole entry): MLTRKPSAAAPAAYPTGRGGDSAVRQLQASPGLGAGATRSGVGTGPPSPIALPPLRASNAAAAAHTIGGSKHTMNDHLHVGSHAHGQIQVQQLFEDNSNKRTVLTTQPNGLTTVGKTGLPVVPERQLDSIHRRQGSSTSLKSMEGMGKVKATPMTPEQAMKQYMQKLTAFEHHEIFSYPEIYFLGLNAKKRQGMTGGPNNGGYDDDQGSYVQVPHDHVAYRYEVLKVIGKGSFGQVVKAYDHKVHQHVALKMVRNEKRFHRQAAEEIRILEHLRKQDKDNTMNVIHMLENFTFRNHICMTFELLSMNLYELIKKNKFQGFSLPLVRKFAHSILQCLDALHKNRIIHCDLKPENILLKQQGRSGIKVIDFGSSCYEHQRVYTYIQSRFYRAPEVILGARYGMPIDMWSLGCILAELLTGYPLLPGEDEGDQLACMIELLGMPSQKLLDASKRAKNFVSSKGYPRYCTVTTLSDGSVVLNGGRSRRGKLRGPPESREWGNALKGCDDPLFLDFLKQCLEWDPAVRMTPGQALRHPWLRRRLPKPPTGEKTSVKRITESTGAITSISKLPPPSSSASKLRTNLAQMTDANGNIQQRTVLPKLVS
The note with it: at 1 µM.

Test [10] has as its target T4, Dual specificity tyrosine-phosphorylation-regulated kinase 2 (Homo sapiens). The conditions noted are these: at 10 µM.
Test [11] deals with T5, Ephrin type-A receptor 1 (Homo sapiens) (UniProt P21709).
T5 sequence (whole entry): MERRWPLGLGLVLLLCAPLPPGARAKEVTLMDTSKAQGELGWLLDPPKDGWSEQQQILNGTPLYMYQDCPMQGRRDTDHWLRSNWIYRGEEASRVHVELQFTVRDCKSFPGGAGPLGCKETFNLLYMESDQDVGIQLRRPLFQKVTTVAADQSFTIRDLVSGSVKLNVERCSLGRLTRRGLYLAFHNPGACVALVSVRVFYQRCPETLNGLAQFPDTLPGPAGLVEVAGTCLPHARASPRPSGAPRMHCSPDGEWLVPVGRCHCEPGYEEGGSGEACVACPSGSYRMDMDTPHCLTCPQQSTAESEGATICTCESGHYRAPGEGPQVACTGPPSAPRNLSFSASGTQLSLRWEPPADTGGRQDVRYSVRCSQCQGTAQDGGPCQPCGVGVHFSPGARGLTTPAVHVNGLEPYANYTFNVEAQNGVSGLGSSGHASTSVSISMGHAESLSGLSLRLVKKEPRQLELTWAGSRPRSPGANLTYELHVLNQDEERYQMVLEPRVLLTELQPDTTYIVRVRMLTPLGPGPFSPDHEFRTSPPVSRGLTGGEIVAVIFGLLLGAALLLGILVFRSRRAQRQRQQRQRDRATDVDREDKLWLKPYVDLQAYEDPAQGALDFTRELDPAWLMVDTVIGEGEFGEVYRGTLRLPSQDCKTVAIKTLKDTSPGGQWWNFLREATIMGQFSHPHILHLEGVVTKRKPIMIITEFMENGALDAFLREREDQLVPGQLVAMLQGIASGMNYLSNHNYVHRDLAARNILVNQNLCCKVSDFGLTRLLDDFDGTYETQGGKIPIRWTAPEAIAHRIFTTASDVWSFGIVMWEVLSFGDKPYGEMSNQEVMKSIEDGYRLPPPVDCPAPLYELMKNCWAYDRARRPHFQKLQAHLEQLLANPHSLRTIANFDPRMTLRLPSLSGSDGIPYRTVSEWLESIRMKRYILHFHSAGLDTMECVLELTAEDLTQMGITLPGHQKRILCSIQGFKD
The note with it: at 1 µM.

In test [12] the target is T5, Ephrin type-A receptor 1 (Homo sapiens). The note with it: at 10 µM.
Test [13] addresses T6, Serine/threonine-protein kinase 17A (Homo sapiens) (UniProt Q9UEE5).
T6 sequence (whole entry): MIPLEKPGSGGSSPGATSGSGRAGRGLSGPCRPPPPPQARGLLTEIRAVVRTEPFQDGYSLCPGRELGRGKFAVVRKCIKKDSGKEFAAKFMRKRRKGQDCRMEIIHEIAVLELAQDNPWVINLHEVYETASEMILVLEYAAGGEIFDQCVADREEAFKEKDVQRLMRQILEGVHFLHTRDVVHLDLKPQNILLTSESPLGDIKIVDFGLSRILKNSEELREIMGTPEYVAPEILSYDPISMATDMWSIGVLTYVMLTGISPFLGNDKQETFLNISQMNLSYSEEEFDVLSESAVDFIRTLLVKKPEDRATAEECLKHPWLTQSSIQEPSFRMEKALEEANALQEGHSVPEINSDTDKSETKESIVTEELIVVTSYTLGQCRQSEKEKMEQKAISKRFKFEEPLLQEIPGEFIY
The conditions noted are these: at 1 µM.

The target in test [14] is T6, Serine/threonine-protein kinase 17A (Homo sapiens). The conditions noted are these: at 10 µM.
Test [15] addresses Ephrin type-A receptor 2 (Homo sapiens) (UniProt P29317). The note with it: at 1 µM.
Test [16] shares this target. The note with it: at 10 µM.
In test [17] the target is T7, Ephrin type-A receptor 3 (Homo sapiens) (UniProt P29320).
T7 sequence (whole entry): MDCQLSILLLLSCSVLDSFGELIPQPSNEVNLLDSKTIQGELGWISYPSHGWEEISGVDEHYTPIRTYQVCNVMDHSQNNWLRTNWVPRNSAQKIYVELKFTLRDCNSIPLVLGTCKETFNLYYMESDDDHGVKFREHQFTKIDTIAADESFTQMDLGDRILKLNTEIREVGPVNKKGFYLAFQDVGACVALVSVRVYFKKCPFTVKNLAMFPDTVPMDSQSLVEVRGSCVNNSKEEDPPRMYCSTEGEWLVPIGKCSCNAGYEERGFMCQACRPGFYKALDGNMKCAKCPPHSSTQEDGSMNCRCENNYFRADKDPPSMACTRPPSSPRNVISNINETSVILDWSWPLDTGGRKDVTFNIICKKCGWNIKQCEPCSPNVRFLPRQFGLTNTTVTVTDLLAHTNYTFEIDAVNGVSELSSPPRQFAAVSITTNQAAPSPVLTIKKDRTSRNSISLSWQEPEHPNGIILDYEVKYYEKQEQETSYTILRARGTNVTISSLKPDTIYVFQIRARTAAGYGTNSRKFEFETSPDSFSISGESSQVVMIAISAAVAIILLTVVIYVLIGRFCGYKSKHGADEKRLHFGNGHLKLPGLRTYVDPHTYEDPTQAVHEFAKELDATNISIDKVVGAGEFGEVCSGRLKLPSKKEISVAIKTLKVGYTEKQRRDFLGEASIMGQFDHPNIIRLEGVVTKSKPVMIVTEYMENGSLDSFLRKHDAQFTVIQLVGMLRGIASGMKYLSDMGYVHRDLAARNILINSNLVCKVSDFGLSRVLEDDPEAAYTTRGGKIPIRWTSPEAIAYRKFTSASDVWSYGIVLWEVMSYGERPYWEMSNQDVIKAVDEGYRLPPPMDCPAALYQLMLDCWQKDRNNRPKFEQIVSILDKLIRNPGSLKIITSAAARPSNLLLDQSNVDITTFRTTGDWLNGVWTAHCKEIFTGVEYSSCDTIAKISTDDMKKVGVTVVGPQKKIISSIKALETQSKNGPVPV
The note with it: at 1 µM.

Chain of Death-associated protein kinase 2 (Homo sapiens) (Q9UIK4 whole entry, looked up): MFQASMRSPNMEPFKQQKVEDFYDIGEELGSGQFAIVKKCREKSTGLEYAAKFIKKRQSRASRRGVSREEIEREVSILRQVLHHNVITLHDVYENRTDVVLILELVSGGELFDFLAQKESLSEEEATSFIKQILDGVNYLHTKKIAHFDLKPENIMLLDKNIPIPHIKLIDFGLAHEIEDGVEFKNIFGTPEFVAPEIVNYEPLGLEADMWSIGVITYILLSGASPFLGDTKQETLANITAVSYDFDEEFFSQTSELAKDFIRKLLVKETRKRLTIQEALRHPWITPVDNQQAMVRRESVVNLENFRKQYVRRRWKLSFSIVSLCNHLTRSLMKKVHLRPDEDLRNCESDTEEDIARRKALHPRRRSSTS
Chain of Death-associated protein kinase 1 (Homo sapiens) (P53355 whole entry, looked up): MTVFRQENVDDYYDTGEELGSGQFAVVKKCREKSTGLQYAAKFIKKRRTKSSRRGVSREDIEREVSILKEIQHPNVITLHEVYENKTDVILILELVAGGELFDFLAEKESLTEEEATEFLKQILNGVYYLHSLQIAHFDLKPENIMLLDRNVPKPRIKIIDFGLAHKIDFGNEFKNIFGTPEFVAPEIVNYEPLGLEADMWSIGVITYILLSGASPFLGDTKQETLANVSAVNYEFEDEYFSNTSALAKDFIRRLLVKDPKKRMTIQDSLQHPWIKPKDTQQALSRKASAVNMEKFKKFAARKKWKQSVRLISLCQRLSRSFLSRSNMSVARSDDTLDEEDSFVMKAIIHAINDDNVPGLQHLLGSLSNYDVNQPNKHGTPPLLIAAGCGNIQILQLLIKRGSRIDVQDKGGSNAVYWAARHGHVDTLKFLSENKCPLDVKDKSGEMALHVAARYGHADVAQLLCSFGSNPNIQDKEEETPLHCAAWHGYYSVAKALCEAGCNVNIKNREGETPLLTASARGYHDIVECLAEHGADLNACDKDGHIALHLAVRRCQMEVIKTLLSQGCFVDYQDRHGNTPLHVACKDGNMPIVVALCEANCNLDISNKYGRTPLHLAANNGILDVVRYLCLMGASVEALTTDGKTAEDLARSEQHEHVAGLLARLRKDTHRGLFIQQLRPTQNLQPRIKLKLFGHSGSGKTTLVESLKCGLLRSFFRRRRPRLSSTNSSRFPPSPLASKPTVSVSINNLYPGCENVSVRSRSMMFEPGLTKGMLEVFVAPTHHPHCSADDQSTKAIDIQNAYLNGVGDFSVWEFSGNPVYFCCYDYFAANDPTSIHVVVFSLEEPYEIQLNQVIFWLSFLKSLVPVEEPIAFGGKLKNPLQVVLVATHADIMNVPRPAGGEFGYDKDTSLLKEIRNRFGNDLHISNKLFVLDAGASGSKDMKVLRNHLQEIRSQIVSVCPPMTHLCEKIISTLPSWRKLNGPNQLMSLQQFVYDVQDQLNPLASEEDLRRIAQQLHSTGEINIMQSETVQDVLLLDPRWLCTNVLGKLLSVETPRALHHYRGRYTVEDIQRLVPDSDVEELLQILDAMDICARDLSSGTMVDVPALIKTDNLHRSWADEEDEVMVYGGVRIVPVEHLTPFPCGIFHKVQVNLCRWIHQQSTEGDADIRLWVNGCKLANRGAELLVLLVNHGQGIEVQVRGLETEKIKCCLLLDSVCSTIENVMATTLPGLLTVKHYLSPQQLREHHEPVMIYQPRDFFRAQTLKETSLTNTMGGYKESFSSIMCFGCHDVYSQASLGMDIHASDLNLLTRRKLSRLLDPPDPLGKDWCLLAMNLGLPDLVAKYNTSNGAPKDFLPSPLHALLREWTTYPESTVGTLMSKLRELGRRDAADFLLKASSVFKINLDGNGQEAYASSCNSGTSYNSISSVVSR
Chain of Ephrin type-A receptor 2 (Homo sapiens) (P29317 whole entry): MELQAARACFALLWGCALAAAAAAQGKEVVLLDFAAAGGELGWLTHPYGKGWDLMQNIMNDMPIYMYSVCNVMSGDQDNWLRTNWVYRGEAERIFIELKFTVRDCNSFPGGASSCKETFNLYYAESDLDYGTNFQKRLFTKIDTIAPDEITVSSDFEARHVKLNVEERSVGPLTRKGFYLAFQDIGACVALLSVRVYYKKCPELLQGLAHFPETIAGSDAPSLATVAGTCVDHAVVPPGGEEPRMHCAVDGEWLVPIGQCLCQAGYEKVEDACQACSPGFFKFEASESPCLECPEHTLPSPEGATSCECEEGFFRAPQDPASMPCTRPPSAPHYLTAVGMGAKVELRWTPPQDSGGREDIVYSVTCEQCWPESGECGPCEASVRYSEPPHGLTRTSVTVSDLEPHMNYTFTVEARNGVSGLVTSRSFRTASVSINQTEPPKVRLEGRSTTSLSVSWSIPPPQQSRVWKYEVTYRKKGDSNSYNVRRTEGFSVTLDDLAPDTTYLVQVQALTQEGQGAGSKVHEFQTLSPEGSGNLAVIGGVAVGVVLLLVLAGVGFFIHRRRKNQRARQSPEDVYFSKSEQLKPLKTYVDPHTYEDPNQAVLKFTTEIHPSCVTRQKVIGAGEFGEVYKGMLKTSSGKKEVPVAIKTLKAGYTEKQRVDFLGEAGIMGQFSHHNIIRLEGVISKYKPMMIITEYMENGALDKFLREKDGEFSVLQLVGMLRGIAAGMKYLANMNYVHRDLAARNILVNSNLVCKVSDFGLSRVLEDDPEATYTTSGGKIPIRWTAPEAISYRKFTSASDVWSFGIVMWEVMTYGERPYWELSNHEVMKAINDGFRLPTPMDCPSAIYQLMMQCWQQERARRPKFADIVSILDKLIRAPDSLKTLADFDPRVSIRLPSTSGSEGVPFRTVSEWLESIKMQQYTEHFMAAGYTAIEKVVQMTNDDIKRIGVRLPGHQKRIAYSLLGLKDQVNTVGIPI

For `O=C(NC(NC(=S)Nc1ccc(F)c([N+](=O)[O-])c1)C(Cl)(Cl)Cl)C(c1ccccc1)c1ccccc1` (stereo not drawn), the residual activity in test [1] worked out at 71%; in test [2], 95%; in test [3] it was 78%; in [4], 136%; in test [5] it was 86%; in [6] it was 102%. Besides, the residual activity in test [7] was 90%; in test [8] it was 71%; in test [9], 98%; in test [10], 100%; in test [11] it was 104%; in test [12] it was 92%.

For `CC(C)(C)c1nc2c3ccc(F)cc3c3c(=O)[nH]ccc3c2[nH]1`, the residual activity in test [1] amounted to 3%; in test [2] it was 11%; in [3] it was 14%; in test [4], 38%; in test [5], 27%; in test [13], 0%. Besides, the residual activity in test [14] came to 0%; in test [11], 74%; in test [15], 103%; in [16], 103%; in test [17], 99%.

One may read the residual activity as the signal under treatment as a percentage of the control signal.
